According to PubChem BioAssay AID1159580 (chemical genetic matrix, 2015):
Several values for one entry are separate records, joined by “and”; a condition that tells them apart may be missing. Equal entries are not always repeated. Out of some 5,500 compounds screened, about 2,000 (36%) were called active. Roughly 18% stayed inconclusive and do not appear here. Cut-off read from the data, not from the text of the source: active = normalized growth mostly below about 0.91 (no sharp cut-off); inconclusive = no clear call, values can overlap the other calls; inactive = mostly above about 0.92. The list shows a part of the results.

Assay: chemical genetic growth profiling, strain panel (AID 1159580);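 note: tested at 20 µM; growth read once vehicle control cultures reached saturation at 30 °C; 1 = growth at the plate median or of vehicle wells; lower values mean less growth of the strain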
Conditions: S. cerevisiae deletion strains, growth OD
[1] = locus YAL013W, strain DEP1, active compounds read low
[2] = locus YDR150W, strain NUM1, active compounds read low
[3] = locus YJR075W, strain HOC1, active compounds read low
[4] = locus YNL153C, strain GIM3, active compounds read low

Measured: normalized growth

CN1CC(CNC(=O)OCc2ccccc2)CC2c3cccc4c3c(cn4C)CC21 (stereo unspecified)
inactive: [1] 1.01 | locus YBR021W, strain FUR4, active compounds read low 1.02 | locus YBR229C, strain ROT2, active compounds read low 1 | locus YCL029C, strain bik1, active compounds read low 0.977 | locus YDL035C, strain GPR1, active compounds read low 1.04 | locus YDL074C, strain BRE1, active compounds read low 0.999 | locus YDL101C, strain DUN1, active compounds read low 0.978 | locus YDL185W, strain tfp1, active compounds read low 0.97 | locus YDL192W, strain arf1, active compounds read low 0.993 | locus YDR101C, strain arx1, active compounds read low 0.995 | [2] 0.994 | locus YDR162C, strain NBP2, active compounds read low 1.02 | locus YDR318W, strain mcm21, active compounds read low 0.985 | locus YDR388W, active compounds read low 0.987 | locus YDR502C, strain sam2, active compounds read low 0.941 | locus YEL061C, strain CIN8, active compounds read low 0.992 | locus YER110C, active compounds read low 0.972 | locus YER155C, strain BEM2, active compounds read low 0.991 | locus YER167W, strain BCK2, active compounds read low 1 | locus YGL078C, strain dbp3, active compounds read low 0.995 | locus YGL086W, strain mad1, active compounds read low 0.982 | locus YGL248W, strain PDE1, active compounds read low 0.989 | locus YGR078C, strain PAC10, active compounds read low 0.995 | locus YGR135W, strain pre9, active compounds read low 0.984 | locus YGR252W, strain gcn5, active compounds read low 1.04 | locus YHR030C, strain SLT2, active compounds read low 0.998 and 0.982 | locus YHR079C, strain IRE1 (second series), active compounds read low 0.965 | locus YHR079C, strain IRE1, active compounds read low 0.972 | locus YHR094C, strain hxt1, active compounds read low 0.988 | locus YHR129C, strain ARP1, active compounds read low 0.999 | locus YHR200W, strain rpn10, active compounds read low 0.985 | locus YIL066C, strain RNR3, active compounds read low 1.01 | locus YIL073C, strain SPO22, active compounds read low 0.911 | locus YIL125W, strain kgd1, active compounds read low 1 | locus YIR030C, strain dcg1, active compounds read low 0.986 | locus YJL095W, strain BCK1, active compounds read low 0.957 and 0.968 | locus YJL134W, strain LCB3, active compounds read low 0.995 | locus YJL168C, strain set2, active compounds read low 1 | locus YJL187C, strain SWE1 (second series), active compounds read low 0.973 | locus YJR043C, strain POL32, active compounds read low 1.07 | locus YJR066W, strain TOR1, active compounds read low 0.877 | [3] 0.981 | locus YKL009W, strain mrt4, active compounds read low 0.979 | locus YKL068W, active compounds read low 0.983 | locus YKL085W, strain MDH1 (second series), active compounds read low 0.975 | locus YKL085W, strain MDH1, active compounds read low 0.975 | locus YKR001C, strain vps1, active compounds read low 0.996 | locus YLR039C, strain RIC1, active compounds read low 0.988 | locus YLR058C, strain SHM2, active compounds read low 0.988 | locus YLR102C, strain apc9, active compounds read low 0.986 | locus YLR113W, strain HOG1, active compounds read low 1.03 | locus YLR262C, strain YPT6, active compounds read low 0.998 | locus YLR268W, strain sec22, active compounds read low 0.986 | locus YLR330W, strain CHS5, active compounds read low 0.993 | locus YLR342W, strain FKS1 (second series), active compounds read low 1.07 | locus YLR371W, strain rom2, active compounds read low 0.992 | locus YLR418C, strain cdc73, active compounds read low 1.01 | locus YML016C, strain PPZ1, active compounds read low 0.999 | locus YML032C, strain rad52, active compounds read low 0.998 | locus YML124C, strain tub3, active compounds read low 1 | locus YMR078C, strain ctf18, active compounds read low 0.983 | locus YMR223W, strain ubp8, active compounds read low 0.979 | locus YMR263W, strain SAP30, active compounds read low 0.979 | locus YMR307W, strain GAS1, active compounds read low 1.16 | locus YNL067W, strain RPL9B, active compounds read low 0.96 | [4] 0.981 | locus YNL183C, strain NPR1, active compounds read low 0.879 | locus YNL233W, strain BNI4, active compounds read low 0.986 | locus YNL250W, strain rad50, active compounds read low 0.971 | locus YNL271C, strain bni1, active compounds read low 0.992 | locus YNL298W, strain CLA4, active compounds read low 0.99 | locus YNL307C, strain MCK1, active compounds read low 0.985 | locus YNR052C, strain pop2, active compounds read low 0.975 | locus YOL012C, strain htz1 0.968 | locus YOL147C, strain pex11, active compounds read low 0.989 | locus YOR061W, strain CKA2, active compounds read low 0.994 | locus YOR069W, strain VPS5, active compounds read low 0.997 | locus YOR136W, strain idh2, active compounds read low 0.98 | locus YOR144C, strain elg1, active compounds read low 1.01 | locus YOR184W, strain ser1, active compounds read low 1 | locus YOR231W, strain MKK1, active compounds read low 0.991 | locus YOR316C, strain cot1, active compounds read low 0.979 | locus YPL256C, strain CLN2, active compounds read low 0.986 | locus YPR119W, strain clb2, active compounds read low 0.981 | locus YPR141C, strain kar3, active compounds read low 0.988 | locus YPR163C, strain tif3, active compounds read low 1 | locus YPR167C, strain met16, active compounds read low 0.991 | strain wtn01, active compounds read low 1.01

CN1C[C@H](CNC(=O)OCc2ccccc2)C[C@@H]2c3cccc4c3c(cn4C)C[C@H]21
inactive: [1] 0.987 | locus YAL040C, strain CLN3, active compounds read low 0.985 | locus YCL061C, strain MRC1 (second series), active compounds read low 0.998 | [2] 0.994 | locus YDR363W, strain ESC2, active compounds read low 1.01 | locus YER002W, strain NOP16, active compounds read low 1.04 | [3] 0.969 | [4] 0.904 | locus YNL175C, strain NOP13, active compounds read low 1.01 | locus YNL197C, strain WHI3, active compounds read low 0.994 | locus YNL224C, strain SQS1, active compounds read low 1.04 | locus YOR083W, strain WHI5 (second series), active compounds read low 0.969 | locus YPL055C, strain LGE1, active compounds read low 1.02
